The record followed here is publication PMC4081100, “A DNA-binding-site landscape and regulatory network analysis for NAC transcription factors in Arabidopsis thaliana”.

Common to all, as to assay: universal protein binding microarray (PBM); transcription factors of Arabidopsis thaliana; high values mean tight binding
Assay [1] addresses GST-NTL6(1-168) (Arabidopsis thaliana, UniProt Q9SCK6 1-168). The following applies: protein: recombinant; tags: GST; chain copies: 2; dsDNA, one strand shown. In outline:
(§1)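 GST-tagged proteins (NAC-domain, full-length or DNA-binding-domain) were induced in cells, with zinc acetate supplied for zinc-finger proteins, then purified on glutathione–Sepharose 4B. Each was tested in duplicate at 200 to 500 nM final on custom all-10-mer Agilent 4 × 180K arrays rendered double-stranded by primer extension. The binding value is the normalised enrichment score (E-score) across gapped and ungapped 8-mers.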

The target in assay [2] is T1, GST-ANAC055(1-171) (Arabidopsis thaliana, UniProt Q9LDY8 1-171).
T1 sequence: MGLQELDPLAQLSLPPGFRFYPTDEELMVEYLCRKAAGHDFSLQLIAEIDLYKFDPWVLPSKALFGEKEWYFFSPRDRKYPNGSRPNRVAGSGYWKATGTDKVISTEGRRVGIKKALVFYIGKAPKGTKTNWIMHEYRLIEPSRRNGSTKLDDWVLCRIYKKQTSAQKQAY
The following applies: protein: recombinant; tags: GST; chain copies: 2; dsDNA, one strand shown. The method in brief: as §1

Assay [3] concerns the target T2, GST-ANAC092(1-285) full length (Arabidopsis thaliana, UniProt Q9FKA0 1-285).
T2 sequence: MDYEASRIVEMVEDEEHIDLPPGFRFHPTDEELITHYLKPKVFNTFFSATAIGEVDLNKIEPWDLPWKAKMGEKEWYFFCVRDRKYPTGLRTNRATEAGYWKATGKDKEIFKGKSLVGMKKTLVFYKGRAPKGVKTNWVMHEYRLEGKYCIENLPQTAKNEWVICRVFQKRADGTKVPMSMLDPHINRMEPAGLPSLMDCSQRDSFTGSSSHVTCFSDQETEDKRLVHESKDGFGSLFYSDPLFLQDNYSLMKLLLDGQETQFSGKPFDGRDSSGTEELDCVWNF
The following applies: protein: recombinant; tags: GST; chain copies: 2; dsDNA, one strand shown. The method in brief: as §1

Assay [4] deals with T3, GST-NAP(1-166) (Arabidopsis thaliana, UniProt O49255 1-166).
T3 sequence: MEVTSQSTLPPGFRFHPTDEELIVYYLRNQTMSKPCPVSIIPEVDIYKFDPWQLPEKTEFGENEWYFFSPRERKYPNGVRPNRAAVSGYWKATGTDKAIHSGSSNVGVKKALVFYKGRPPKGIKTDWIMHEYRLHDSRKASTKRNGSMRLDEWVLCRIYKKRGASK
The following applies: protein: recombinant; tags: GST; chain copies: 2; dsDNA, one strand shown. In outline:
as §1

Assay [5] concerns the target T4, GST-NST2(1-184) (Arabidopsis thaliana, UniProt Q9M274 1-184).
T4 sequence: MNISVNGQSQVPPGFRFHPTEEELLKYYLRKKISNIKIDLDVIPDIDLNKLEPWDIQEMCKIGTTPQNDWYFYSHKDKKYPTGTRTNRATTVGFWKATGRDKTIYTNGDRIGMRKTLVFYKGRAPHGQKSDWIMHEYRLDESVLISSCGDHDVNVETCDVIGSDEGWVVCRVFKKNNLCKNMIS
The following applies: protein: recombinant; tags: GST; chain copies: 2; dsDNA, one strand shown. In outline:
as §1

The target of assay [6] is T5, GST-NTL8 NAC domain (Arabidopsis thaliana, UniProt Q9XIN7 14-156).
T5 sequence: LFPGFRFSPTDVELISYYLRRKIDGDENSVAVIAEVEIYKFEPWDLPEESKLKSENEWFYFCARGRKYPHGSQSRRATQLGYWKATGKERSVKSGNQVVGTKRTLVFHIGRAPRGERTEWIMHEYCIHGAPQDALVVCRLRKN
The following applies: protein: recombinant; tags: GST; chain copies: 2; dsDNA, one strand shown. In outline:
as §1

Assay [7] concerns the target T6, GST-SND1(1-203) (Arabidopsis thaliana, UniProt Q9LPI7 1-203).
T6 sequence: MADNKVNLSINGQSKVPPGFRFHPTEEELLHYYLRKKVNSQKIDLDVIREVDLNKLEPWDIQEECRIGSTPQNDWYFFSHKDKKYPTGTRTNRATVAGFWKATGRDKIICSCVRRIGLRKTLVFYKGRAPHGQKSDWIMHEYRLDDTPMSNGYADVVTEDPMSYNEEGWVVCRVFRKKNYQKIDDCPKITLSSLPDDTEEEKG
The following applies: protein: recombinant; tags: GST; chain copies: 2; dsDNA, one strand shown. The method in brief:
as §1

Assay [8] addresses T7, GST-VND7 NAC domain (Arabidopsis thaliana, UniProt Q9C8W9 9-158).
T7 sequence: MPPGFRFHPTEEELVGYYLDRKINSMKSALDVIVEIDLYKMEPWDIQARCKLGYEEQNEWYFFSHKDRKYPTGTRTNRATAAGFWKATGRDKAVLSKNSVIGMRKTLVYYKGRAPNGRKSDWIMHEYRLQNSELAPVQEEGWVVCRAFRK
The following applies: protein: recombinant; tags: GST; chain copies: 2; dsDNA, one strand shown. The method in brief: as §1

Assay [9] has as its target GST-WRKY1(266-371) (Arabidopsis thaliana, UniProt Q9SI37 266-371). The following applies: protein: recombinant; tags: GST; dsDNA, one strand shown. In outline: as §1
In assay [10] the target is T8, GST-ATAF1 NAC domain (Arabidopsis thaliana, UniProt Q39013 7-158).
T8 sequence: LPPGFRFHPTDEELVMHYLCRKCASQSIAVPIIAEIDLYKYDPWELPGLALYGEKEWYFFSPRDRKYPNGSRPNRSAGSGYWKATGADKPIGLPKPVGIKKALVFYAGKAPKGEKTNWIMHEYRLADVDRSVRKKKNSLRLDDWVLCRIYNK
The following applies: protein: recombinant; tags: GST; chain copies: 2; dsDNA, one strand shown. In outline: as §1

The target of assay [11] is T9, GST-VND3 NAC domain (Arabidopsis thaliana, UniProt Q9FH59 12-162).
T9 sequence: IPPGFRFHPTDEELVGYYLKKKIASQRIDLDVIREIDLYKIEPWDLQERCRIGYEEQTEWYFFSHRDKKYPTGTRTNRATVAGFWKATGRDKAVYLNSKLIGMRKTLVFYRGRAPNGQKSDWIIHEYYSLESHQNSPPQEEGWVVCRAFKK
The following applies: protein: recombinant; tags: GST; chain copies: 2; dsDNA, one strand shown. In outline:
as §1

Assay [12] addresses T10, GST-ANAC019 NAC domain (Arabidopsis thaliana, UniProt Q9C932 14-162).
T10 sequence: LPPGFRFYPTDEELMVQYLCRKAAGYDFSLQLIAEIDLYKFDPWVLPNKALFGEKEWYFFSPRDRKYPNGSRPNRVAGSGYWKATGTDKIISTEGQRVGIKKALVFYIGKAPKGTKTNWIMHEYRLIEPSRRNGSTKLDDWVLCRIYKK
The following applies: protein: recombinant; tags: GST; chain copies: 2; dsDNA, one strand shown. The method in brief: as §1

For assay [13], the target named is T11, GST-ANAC092(1-176) (Arabidopsis thaliana, UniProt Q9FKA0 1-176).
T11 sequence: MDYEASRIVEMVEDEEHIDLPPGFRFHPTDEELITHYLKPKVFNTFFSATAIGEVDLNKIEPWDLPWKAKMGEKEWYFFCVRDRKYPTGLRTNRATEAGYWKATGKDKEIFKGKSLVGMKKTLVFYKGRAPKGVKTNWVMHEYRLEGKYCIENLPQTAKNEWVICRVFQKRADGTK
The following applies: protein: recombinant; tags: GST; chain copies: 2; dsDNA, one strand shown. In outline: as §1

Sequence of GST-WRKY1(266-371) (Q9SI37 266-371): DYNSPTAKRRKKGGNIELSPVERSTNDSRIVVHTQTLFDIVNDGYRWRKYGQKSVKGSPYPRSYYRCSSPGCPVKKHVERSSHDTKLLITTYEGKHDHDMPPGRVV
Sequence of GST-NTL6(1-168) (Q9SCK6 1-168): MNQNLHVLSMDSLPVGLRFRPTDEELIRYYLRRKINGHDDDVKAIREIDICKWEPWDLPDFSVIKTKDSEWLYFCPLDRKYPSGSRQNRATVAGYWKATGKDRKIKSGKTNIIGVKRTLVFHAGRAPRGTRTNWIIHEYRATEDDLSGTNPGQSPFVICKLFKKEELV

In the case of AAGTCATC, the binding signal came out at 0.233 E-score in [1]; 0.0818 E-score in assay [2]; 0.213 E-score in assay [3]; 0.0606 E-score in assay [4]; 0.089 E-score in [5]; 0.0978 E-score in [6]. For the same sequence, the binding signal in assay [7] was found to be 0.242 E-score; in assay [8], 0.11 E-score; in [9], 0.406 E-score.

On to GTCAAGTA, for which the binding signal in assay [2] was 0.0988 E-score; in assay [10], 0.136 E-score; in assay [3] it was 0.186 E-score; in [7], 0.0698 E-score; in [11], 0.137 E-score; in [9], 0.417 E-score.

As for ACCGTCAA, the binding signal in assay [12] came to 0.156 E-score; in assay [3], 0.117 E-score; in assay [4] it was 0.092 E-score; in assay [7], 0.148 E-score; in assay [11] it was 0.126 E-score; in assay [9], 0.41 E-score.

In the case of GTCAATTA, the binding signal in [2] is 0.0852 E-score; in [10], 0.202 E-score; in assay [3], 0.159 E-score; in [5], 0.147 E-score; in assay [7], 0.122 E-score; in [11], 0.104 E-score. In addition, in [9], the binding signal was determined as 0.42 E-score.

Turning to AAGGTAAG, the binding signal in assay [13] worked out at 0.0968 E-score; in assay [1], 0.306 E-score; in assay [12], 0.175 E-score; in [10], 0.11 E-score; in [3] it was 0.225 E-score; in [5] it was 0.144 E-score. In addition, the binding signal is 0.402 E-score in assay [6], 0.2 E-score in assay [7] and 0.113 E-score in assay [11].

For the sequence CACGCGAC, the binding signal was found to be 0.421 E-score in assay [13]; 0.462 E-score in [3]; 0.0736 E-score in assay [4]; 0.161 E-score in assay [5]; 0.351 E-score in assay [7]; 0.064 E-score in assay [8]. For the same sequence, the binding signal in assay [9] stood at 0.11 E-score.

On to ACAGGGAA, for which the binding signal in assay [13] was found to be 0.128 E-score; in assay [1] it was 0.239 E-score; in [2] it was 0.0748 E-score; in assay [4], 0.0751 E-score; in assay [5], 0.0924 E-score; in assay [6] it was 0.409 E-score. For the same sequence, the binding signal in [7] worked out at 0.108 E-score; in assay [11] it was 0.115 E-score.

As to ATAAGGAA, the binding signal in [13] was determined as 0.118 E-score; in [1], 0.423 E-score; in [2], 0.0899 E-score; in assay [10] it was 0.129 E-score; in assay [3] it was 0.217 E-score; in [5] it was 0.136 E-score. In addition, the figures for the binding signal in assay [6], in assay [7] and in [11] were 0.332 E-score, 0.201 E-score and 0.152 E-score, respectively.
